Data: PubChem BioAssay (NCATS)
Inconclusive results are not listed. A number with no mark means an inactive call. Active and inactive are the calls of the source. Calls come from the whole dose curve; as a rule, active = well fitted cell-killing curve with a large enough effect; inconclusive = small, poorly fitted or top-dose-only effect; inactive = flat fitted curve, though single readings scatter.

Test: Cell Viability - LYMP1-002 - Assay at 40 hr (AID 994); note: nearly all actives have a fitted effect of over 60% in size;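 for viability change, negative = cytotoxic: 0% = DMSO only and full inhibition = 92 µM tetraoctylammonium bromide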
Settings: LYMP1-002 lymphoblastoid cell viability; series mostly up to 92.2 µM; viability change, negative = cytotoxic: at the top concentration
From the text: NIH Chemical Genomics Center [NCGC]
NIH Molecular Libraries Screening Centers Network [MLSCN]
National Institutes of Environmental Health Sciences [NIEHS]
National Toxicology Program [NTP]
We have developed a 1536-well cell-based assay for quantitative high throughput screening (qHTS) against a number of cell lines to determine in vitro cytotoxicity of small molecules. This particular assay uses a human lymphoblastoid cell line (LYMP1-002) purchased from Coriell Institute for Medical Research.
NCGC Assay Protocol Summary:
The CellTiter-Glo luminescent cell viability assay (Promega) is a homogeneous method to measure the number of viable cells in culture. The end point readout of this assay is based on quantitation of intracellular ATP, an indicator of metabolic activity, using the luciferase reaction. Luciferase catalyzes the oxidation of beetle Luciferin to oxyluciferin and light in the presence of ATP. The luminescent signal is proportional to amount of ATP present.
Using the CellTiter-Glo luminescent cell viability assay, the amount of cellular ATP was measured in the lymphoblastoid cell line with complete culture medium following compound treatment for 40 hours. The assay was performed in opaque white Kalypsys 1536-well plates. In the screen, tetraoctylammonium bromide was used as positive control. Library compounds were measured for their ability to cause acute toxicity in the cell line, as reflected by a decrease in intracellular ATP levels, in a concentration-dependent manner. […] AC50 values were determined from concentration-response data modeled with the standard Hill equation.
qHTS protocol for CellTiter Glo lymphoblastoid cellular assay
[Step] [Parameter] [Value] [Description]
1. Reagent; 5 uL; 2500 lymphoblastoid cells/well
2. Time; 5 hr; 37 C incubation
4. Controls; 23 nL; Tetraoctylammonium bromide 6.4pM to 92 uM
5. Time; 40 hr; 37 C incubation
6. Reagent; 5 uL; CellTiter Glo reagent
7. Time; 30 min; Room Temperature
8. Detection; Luminescence; Viewlux plate reader
Keywords: cell viability, cytotoxicity, lymphoblastoid cell line, luminescence, NTPHTS, NTPHTS_NCGC, NIEHS, DSSTox, MLSMR, MLSCN, NIH Roadmap, qHTS, NCGC
Potency is the fitted concentration of half-maximal effect.

Point of comparison: `Cc1cc(NS(=O)(=O)c2ccc(N)cc2)no1`, “viability change, negative = cytotoxic” value 6.75%. Against it:
- CC1=NN(c2ccccc2)C(=O)C1 — lower, -12.4%
- NC(N)=NC(N)=NCCc1ccccc1 — lower, -20.9%
- Cc1ccnc2c1NC(=O)c1cccnc1N2C1CC1 — lower, -12.4%
- Cc1ncc([N+](=O)[O-])n1CCO — lower, -4.12%
- CCc1cc(C(N)=S)ccn1 — lower, -5.99%
- C[C@]12C=CC(=O)C=C1CC[C@@H]1[C@@H]2C(=O)C[C@@]2(C)[C@H]1CC[C@]2(O)C(=O)CO — lower, -3.64%
- COc1ccc2cc3[n+](cc2c1OC)CCc1cc2c(cc1-3)OCO2 — lower, -29.4%
- O=C(O)c1cc(=O)[nH]c(=O)[nH]1 — lower, -5.64%
- O=C(N[C@H](CO)[C@H](O)c1ccc([N+](=O)[O-])cc1)C(Cl)Cl — lower, -8.59%
- Cc1noc(NS(=O)(=O)c2ccc(N)cc2)c1C — lower, -1.79%
- Cc1nnc(NS(=O)(=O)c2ccc(N)cc2)s1 — lower, -2.95%
- NNC(=O)c1ccncc1 — lower, -3.73%

For `CN(C)c1ccc(C(=C2C=CC(=[N+](C)C)C=C2)c2ccc(N(C)C)cc2)cc1`, the Potency was 3.98 µM (active).
In the case of `N=C(N)c1ccc(OCCCCCOc2ccc(C(=N)N)cc2)cc1`, the Potency is reported as 50.1 µM (active).
